# Bioassay records as filed in PubChem BioAssay.
# ST2 inh: inhibitors of human ST2 (IL1RL1) binding to IL-33; actives 2.3% (n = 78,000); Q01638; AlphaLISA ST2-Fc/biotin-IL-33 interaction, 1 h; inhibition, % for hits at 17 µM; in the data active means inhibition above about 30%
# Target sequence (Q01638 whole entry, looked up): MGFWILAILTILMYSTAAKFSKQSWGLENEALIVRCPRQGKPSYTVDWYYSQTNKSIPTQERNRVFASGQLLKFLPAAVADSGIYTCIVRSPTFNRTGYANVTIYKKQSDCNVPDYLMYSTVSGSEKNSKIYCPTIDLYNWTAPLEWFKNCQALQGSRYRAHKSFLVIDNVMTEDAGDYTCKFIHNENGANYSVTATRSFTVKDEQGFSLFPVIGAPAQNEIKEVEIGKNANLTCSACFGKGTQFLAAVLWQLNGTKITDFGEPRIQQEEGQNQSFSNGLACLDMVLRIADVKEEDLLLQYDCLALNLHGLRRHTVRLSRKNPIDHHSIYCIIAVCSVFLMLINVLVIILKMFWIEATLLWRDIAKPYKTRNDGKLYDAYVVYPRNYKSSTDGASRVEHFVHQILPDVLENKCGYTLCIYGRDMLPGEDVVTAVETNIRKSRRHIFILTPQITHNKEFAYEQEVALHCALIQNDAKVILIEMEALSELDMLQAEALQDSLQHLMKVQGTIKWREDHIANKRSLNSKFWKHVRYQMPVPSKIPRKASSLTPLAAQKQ
# Numbers without * were called inactive; i = inactive. Shown is part of a subset that was picked to be rich in hits.
SMILES,ST2 inh
COc1cc(-c2[nH]nc3c2C(c2ccccc2Cl)C(C#N)=C(N)O3)cc(OC)c1OC (stereo not drawn),i
Cc1cc(N2CCN(C)CC2)nc2ccc(NC(=O)c3ccco3)cc12,i
CCc1ccc(N=Cc2cc(Br)ccc2O)cc1,36%*
CCOc1ccc(CN=c2c([N+](=O)[O-])nn(-c3ccccc3)n2O)cc1OC,i
O=C(Nc1ccc(N2CCC(NC(c3ccncc3)c3ccc(Cl)cc3)CC2)cc1)C1CCCC1 (stereo not drawn),i
NC(=O)[C@H](CC1CCCCC1)NC(=O)[C@@H]1CN(C(=O)Nc2ccccc2)CCN1C(=O)NC1CCCCC1,i
O=C(CCS(=O)(=O)c1cccs1)Nc1ccc(C(=O)NCc2ccco2)cc1,i
CC(C)(C)n1nc2c(c1NC(=O)c1ccc(F)cc1)CS(=O)C2 (stereo not drawn),i
COc1ccccc1N1CCC(N2CC[C@H](CO)[C@H](O)C2)CC1,i
CC(=O)N(c1ccc2oc3c(c2c1)CCCC3)S(=O)(=O)c1cc([N+](=O)[O-])ccc1C,i
Cc1ccc(-c2csc(/C(C#N)=C/c3ccco3)n2)cc1,63%*
COC(=O)C1=C(NC(=O)c2ccc(OC)cc2OC)CCS1,32%*
COC(=O)c1sc2ccccc2c1NC(=O)CN1C(=O)c2ccccc2C1=O,i
COc1cc(C)c(CN2CCN(c3ccc([N+](=O)[O-])cc3)CC2)cc1C,32%*
OC[C@H]1O[C@@H](OCCc2ccccc2)[C@H](O)[C@@H](O)[C@@H]1O,i
CC1=C(C(=O)Nc2ccc(F)cc2F)C(c2ccc(F)cc2)C2=C(CC(C)(C)CC2=O)N1 (stereo not drawn),i
O=C(O)c1ccc(CN2C[C@H](O)C[C@H]2c2nc(-c3ccc(C(F)(F)F)cc3)no2)cc1,i
NCCCCC(=O)O,i
O=C(c1noc2c1CCc1ccccc1-2)N1CCN(c2ccccc2)CC1,i
COc1cccc(C2C(N3C(=O)c4ccccc4C3=O)C(=O)N2c2ccc(C)c(F)c2)c1 (stereo not drawn),i
CN(CC1COCCO1)c1nc(-c2cccnc2)nc2c1cnn2C (stereo not drawn),34%*
CN(C)CCC1CN(C(=O)C2CCC2)CCO1 (stereo not drawn),i
CC(C)CN1CC[C@H](c2nnc(-c3ccco3)o2)C1,i
CCN(CCNC(=O)CN1C(=O)/C(=C/c2ccccc2F)Sc2ccccc21)c1ccccc1,42%*
O=[N+]([O-])c1cccc(-c2nc(-c3ccc(Br)cc3)no2)c1,i
SMILES,ST2 inh
CNc1ncc(CN(C)c2nc(-c3cccnc3)nc3c2cnn3C)cn1,46%*
CC(C)c1ccc(C(=O)CSc2ncn[nH]2)cc1,30%*
CCN(CC)c1ccc(/C=C2\SC(=O)N(CC(=O)N3CCOCC3)C2=O)cc1,i
CC1=C(C(N)=O)C(c2ccccc2Cl)n2nc(SCc3ccccc3F)nc2N1 (stereo not drawn),i
Cc1ccccc1-c1cc(N2CCN(S(=O)(=O)c3c(C)noc3C)CC2)ncn1,i
CCc1c(C)c(C#N)c2nc3ccccc3n2c1NCCOC,i
O=C1OC(c2cccc(I)c2)=N/C1=C\c1ccc([N+](=O)[O-])cc1,i
N#Cc1c(N)nc2c(c1-c1ccccc1Cl)CCCCC2,i
O=C(CC1Nc2ccccc2NC1=O)Nc1ccc(SC(F)F)cc1 (stereo not drawn),i
O=C(Cc1ccccc1)NCCCc1nc2ccccc2n1Cc1ccccc1F,i
CCN(CC)c1ccc(CNc2ccc3c(c2)ncn3C(C)(C)C)cc1,40%*
Cc1ccccc1-c1cc(O)c2c(c1)CN(c1cc(C(C)C)ncn1)CCO2,i
O=C(Nc1cc(Cl)ccc1O)c1noc2c1CCC2,i
CN1C(=O)N(Cc2cccnc2)C(=O)C12CCN(Cc1ccc(C#CC(C)(C)O)cc1)CC2,i
CC1(C)Cc2nc3sc4c(OCC(N)=O)ncnc4c3cc2CO1,i
Cc1cc(C)c(S(N)(=O)=O)c(C)c1,i
Cc1nc2ccccc2c(=O)n1CCCO,i
COc1ccc(N(CC(=O)Nc2ccc(F)cc2)S(=O)(=O)c2ccccc2)c(OC)c1,i
NC(=O)c1csc(-c2cc(NC3CCCC3)nc3[nH]ccc23)n1,i
CC(C(=O)N1CCN(c2cccc(Cl)c2)CC1)N1C(=O)c2ccccc2C1=O (stereo not drawn),i
COc1ccc2nc(SCC(=O)N3c4ccccc4C(C)=CC3(C)C)nc(C)c2c1,i
Cc1ccc(Cl)cc1N1CCN(C(=O)C(NS(=O)(=O)c2cccs2)C(C)C)CC1 (stereo not drawn),i
O=C(c1nc(-c2ccncc2)no1)N1CCN(c2ncccn2)CC1,i
COc1ccc(Nc2ccccc2)c(C)c1,37%*
Cc1ccc(C2=C/C(=C\c3cccs3)C(=O)O2)cc1C,68%*
SMILES,ST2 inh
CCc1ocnc1C(=O)NCc1cccnc1N1CCOCC1,i
O=C(COc1ccc(Cl)cc1Cl)Nc1c2c(nn1-c1ccc(F)cc1)CS(=O)C2 (stereo not drawn),i
COc1ccc(CNC(=O)C[C@@H]2CCNC[C@@H]2Cc2cc(-c3ccc(C(C)(C)C)cc3)on2)cc1,47%*
O=c1/c(=C\c2ccc(-c3ccccc3[N+](=O)[O-])o2)sc2nc3ccccc3n12,i
Cc1cc(C)c(S(=O)(=O)N2CCN(c3cc(-c4ccccc4C)ncn3)CC2)cc1C,i
c1ccc(N=c2scc(-c3ccccc3)n2Cc2cccnc2)cc1,41%*
O=C(CN1C(=O)C2CCCCN2c2ccc(S(=O)(=O)N3CCCCC3)cc21)NC1CCCC1 (stereo not drawn),i
Cc1cccc(Nc2nc(O)c(C3=c4cc(Br)ccc4=NC3=O)s2)c1C,42%*
CCOc1cc(C2Nc3ccccc3NC3=C2C(=O)CC(c2ccccc2)C3)ccc1OC(C)=O (stereo not drawn),i
CSc1nc2c(c(=O)[nH]1)C(c1cccc(F)c1)C1=C(CCCC1=O)N2 (stereo not drawn),i
Cc1nc2cc(-c3ccccc3)nn2c(C(C)(C)C)c1C,i
Cc1ccccc1NC(=O)C1(N(C(=O)Cn2nnnc2N)c2cccc(Cl)c2)CCCCC1,i
CC1CC(Nc2ncnc3nc[nH]c23)CC(C)(C)C1 (stereo not drawn),i
O=C(Cn1c2ccccc2c(=O)c2ccccc21)Nc1ccc(F)cc1F,i
CCCCc1cc(C[C@H]2CNCC[C@H]2CC(=O)N2CCN(C(C)=O)CC2)no1,43%*
COc1ccc(Br)cc1/C=C1\N=C(c2ccc(OC)c([N+](=O)[O-])c2)OC1=O,i
O=C(Nc1cc(Cl)ccc1Cl)c1cccc(Cl)c1,i
Cc1ccc(NC(=O)CN2N=NC3C(=O)N(c4ccc(F)cc4)C(=O)C32)cc1C (stereo not drawn),i
Cc1nc(C(C)C)sc1C(=O)NCCNS(C)(=O)=O,i
Cc1cccc(C2=N/C(=C\c3cccc([N+](=O)[O-])c3)C(=O)O2)c1,i
NC(=O)c1cnc2n1CCN(C(=O)c1ccc3ncsc3c1)C2,i
c1ccc(-c2cc3c(ncn4nnnc34)s2)cc1,i
CCOC(=O)c1c(C)n(CC)c2ccc(OC(=O)COc3ccc(OC)cc3)cc12,i
CN1CCN(C(=O)CN2C(=O)S/C(=C/c3ccccc3)C2=O)CC1,i
COc1ccc2oc(=Nc3ccc(-c4ccccc4)cc3)c(C(N)=O)cc2c1,i
